The record followed here is ChEMBL document CHEMBL3988442, “University of Dundee, Small-Polar-MMV Screening Library” (2021).

The assay deals with Leishmania donovani. Kind of assay: Leishmania intramacrophage assay. Type of assay: functional, organism-based. Also noted: scale not given: in the data most compounds retested in dose-response had high values.

The structures appear in SMILES notation. The whole screen tested about 69,000 compounds, of which about 1,000 (1.4%) showed an effect of 50% or more. For the sample, strong results were picked, then their nearest neighbours and some compounds at random.

`CN1CCC(N(CCc2ccccc2)C(=O)c2ccc(CO)cc2)CC1`: the “Percent Effect” value (30.3 µM, […]) is reported as 30.31%. On the same count and under the same terms, the value for `CN1CCC(N(CCc2ccccc2)C(=O)c2ccoc2)CC1` was 23.03%; that for `CN1CCC(N(CCc2ccccc2)C(=O)c2cc[nH]c2)CC1` was 69.36%. On the same count and under the same terms, the value for `C[C@H]1C(=O)NC[C@H]2CN(Cc3cccc(F)c3)C[C@H]21.O=C(O)C(F)(F)F` was 4.969%. On the same count and under the same terms, as for `Cc1cc(CN(C)C(=O)C2CCCN(C(N)=O)C2)no1` (stereo not given), the figure is -0.7168%.

`Cn1ncc(NCc2cccc(COC(C)(C)C)c2)c(Cl)c1=O`: for the setting “30 µM, 30.03 µM”, the “Percent Effect” value was 51.11%. `Cn1ncc(NCc2cccc(F)c2)c(Cl)c1=O`: the “Percent Effect” value (30 µM) was 13.08%. Turning to `COc1ccc(CNc2cnn(C)c(=O)c2Cl)cc1`, the “Percent Effect” value (30 µM) is on record as 56.65%. As to `COc1cccc(CNc2cnn(C)c(=O)c2Cl)c1`, the “Percent Effect” value (30 µM, 30.03 µM) worked out at 34.79%. With `Cn1ncc(NCc2cc(F)cc(F)c2)c(Cl)c1=O`, the “Percent Effect” value (30 µM, 30.03 µM) is recorded as 2.406%. For the compound `CC(C)OCc1cccc(CNc2cnn(C)c(=O)c2Cl)c1`, for the setting “30 µM”, the “Percent Effect” value came to 21.9%.

`COc1ncccc1CN1CC[C@]2(C[C@@H](OCc3ccccn3)CO2)C1.O=C(O)C(F)(F)F.O=C(O)C(F)(F)F.O=C(O)C(F)(F)F`: the “Percent Effect” value (30.3 µM, […]) is recorded as -3.573%. Same read-out and setting: the value for `Nc1nnnn1NCc1cccc(Cl)c1Cl` was 4.224%. For `O=C(CCc1ccsc1)N1CCCC(n2cncn2)C1` (stereo not given), the “Percent Effect” value (30 µM) is 18.97%.

For `Cc1nccn1C1CCCN(C(=O)c2cccc(OCC(N)=O)c2)C1` (stereo not given), for the setting “30 µM”, the “Percent Effect” value is 14.8%. In the case of `COc1nccnc1N1CCC2(CC1)[C@H](O)C[C@@H]2OCCN(C)C`, the “Percent Effect” value (30.3 µM, […]) was determined as 13.35%.

In the case of `Cc1sc2c(C3CCNCC3)nc(Nc3cccc(F)c3)n2c1C.Cl`, the “Percent Effect” value (30.3 µM, […]) is -10.63%.

As to `c1cc(-c2nc3c(c(NCCn4ccnn4)n2)CCNCC3)ccn1`, the “Percent Effect” value (30.3 µM, […]) amounted to 24.72%. On the same count and under the same terms, the value for `c1csc(CCNc2nc(-c3ccncc3)nc3c2CCNCC3)c1` was 9.747%. Turning to `Cl.NC1CCc2nc(-c3ccncc3)nc(Nc3cccc(F)c3)c2C1` (stereo not given), for the setting “30.3 µM, […]”, the “Percent Effect” value is reported as 64.39%.

`O=C(Nc1cccc(F)c1)NC1CCN(Cc2ccncc2)CC1`: the “Percent Effect” value (30.3 µM, […]) was found to be 20.9%. Regarding `CNC(=O)c1cccc(CN2CCC(N(C)Cc3noc(C)n3)C2)c1` (stereo not given), under “30.3 µM, […]”, the “Percent Effect” value is on record as -22.53%. As for `CNc1cc(C2CCCN(S(=O)(=O)c3cn[nH]c3)C2)ccn1` (stereo not given), the “Percent Effect” value (30.3 µM, […]) is reported as 9.494%. As to `CCN1CCN(C2CCN(Cc3c(C)noc3C)CC2)C1=O`, the “Percent Effect” value (30 µM, 30.03 µM) is 32.64%. On the same count and under the same terms, as for `Cc1nc(CN2CCCC2c2ccsc2)nc2ccccc12` (stereo not given), the figure is 47.19%.

Consider `CN(C)c1nc(N)nc(CN2CCCC(c3ccccc3)CC2)n1` (stereo not given), for which the “Percent Effect” value (30.3 µM, […]) is reported as 6.795%.

In the case of `CN(C)c1nc(N)nc(CN2CCCC2c2cccs2)n1` (stereo not given), the “Percent Effect” value (30.3 µM, […]) is given as 87.57%.

With `CN(C)c1nc(N)nc(CN2CCCC2c2ccsc2)n1` (stereo not given), the “Percent Effect” value (30.3 µM, […]) came to 83.34%.

For the compound `Cc1cccc(C2CCCN2Cc2nc(N)nc(N(C)C)n2)c1C` (stereo not given), the “Percent Effect” value (30.3 µM, […]) is on record as 37.96%. As for `CCCc1noc(CN2CCCC2c2ccsc2)n1` (stereo not given), the “Percent Effect” value (30 µM, 30.03 µM) amounted to 16.77%. `OC1(CNCCc2csc(-c3cccnc3)n2)CCNC1` (stereo not given): the “Percent Effect” value (30.3 µM, […]) was 17.55%.

Regarding `CN1CCn2c(-c3cccc(F)c3)cnc2C12CCN(CC1CC1)CC2.O=C(O)C(F)(F)F.O=C(O)C(F)(F)F.O=C(O)C(F)(F)F`, the “Percent Effect” value (30.3 µM, […]) was 7.679%.

Regarding `Cc1nc(CCNc2ccc(-c3nc(C)c(C)c(=O)[nH]3)cn2)cs1`, under “30.3 µM, […]”, the “Percent Effect” value is listed as -24.43%. The same measure, in the same setting: the value for `CCc1cc(=O)[nH]c(-c2ccc(NCCc3ccc(O)cc3)nc2)n1` was 10.3%. On the same count and under the same terms, the value for `Cc1nc(-c2ccc(NCCc3ccc(O)cc3)nc2)[nH]c(=O)c1C` was 67.3%; that for `CCOCC1c2c(cnn2CC2CC2)CCN1C(=O)c1ccncn1.O=C(O)C(F)(F)F` (stereo not given) was -17.31%. Same read-out and setting: as for `Cc1c(C(=O)NS(=O)(=O)c2ccc(F)cc2)cnn1CC(C)C`, the figure is -23.8%; as for `CC(C)N1CCCN(c2nc(-c3cccnc3)nc3c2cnn3C)CC1`, 93.98%. As to `Cn1ncc2c(N3CCC3)nc(-c3ccncc3)nc21`, the “Percent Effect” value (30.3 µM, […]) was 7.019%. On the same count and under the same terms, as for `Cn1ncc2c(N3CCS(=O)(=O)CC3)nc(-c3cccnc3)nc21`, the figure is 31.77%; as for `COc1ccccc1-c1csc(NC(=O)N2CCN(C)CC2C)n1` (stereo not given), 9.878%; as for `CCc1ccccc1CN1CC[C@@]2(O)CCN(S(=O)(=O)N(C)C)C[C@H]2C1`, -14.75%. The same measure, in the same setting: the value for `CCN(C)S(=O)(=O)NCC1CCCN(Cc2ccccc2F)C1` (stereo not given) was -11.05%; that for `Nc1ncc(C(=O)N2CCN(c3nccs3)CC2)cc1Cl` was -4.984%. For the compound `O=C(c1ccc(O)c(Cl)c1)N1CCN(c2nccs2)CC1`, the “Percent Effect” value (30.3 µM, […]) stood at 64.57%. Take `O=C(c1cc(Cl)cc(Cl)c1)N1CCN(c2nccs2)CC1`: the “Percent Effect” value (30 µM, 30.03 µM) is reported as 30.43%. Regarding `CC(C(N)=O)N(C)Cc1ccccc1C(F)(F)F` (stereo not given), under “30.3 µM, […]”, the “Percent Effect” value is on record as -40.32%. The same measure, in the same setting: as for `CN(Cc1ccccc1C(F)(F)F)C(C(N)=O)c1ccccc1` (stereo not given), the figure is 68.32%.

Turning to `CN(Cc1ccccc1F)C(C(N)=O)c1ccccc1` (stereo not given), the “Percent Effect” value (30.3 µM, […]) is 11.08%. Still for that read-out and setting: as for `Fc1ccc(Sc2ccccc2CNC2=NCCN2)cc1.I`, the figure is 50.51%.
